This is an account of results in PubChem BioAssay (NCATS).

Each structure is given as a SMILES string. Values joined by “and” are separate entries in the source; they are usually repeats but may differ in a detail not shown here. Equal values may be shown once. Records with an inconclusive call do not appear. Entries that show only a call come without a potency. Active and inactive are the calls of the source. Calls come from the whole dose curve; as a rule, active = well fitted curve in the direction sought with a large enough effect; inconclusive = small, poorly fitted or top-dose-only effect, or another doubt; inactive = no such curve, though single readings can be large; an effect the other way counts as inactive or inconclusive.

The first test can be described thus: Primary qHTS for small molecule stabilizers of the endoplasmic reticulum resident proteome: Secreted ER Calcium Modulated Protein (SERCaMP) assay (AID 1508630). The settings on record: SH-SY5Y GLuc-SERCaMP (Gaussia luciferase released on ER calcium loss) secretion, thapsigargin, luminescence; series mostly up to 38.4 µM. The method, boiled down: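 GLuc-SERCaMP-expressing SH-SY5Y cells, pretreated 16 h with compound, are challenged with thapsigargin to empty ER calcium stores; after 4 h, coelenterazine is added directly to the medium and luminescence is imaged.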
(Quantitative high-throughput screening tests each substance at several concentrations.)
Consider `CCc1c2c(nc3ccc(O)cc13)-c1cc3c(c(=O)n1C2)COC(=O)[C@]3(O)CC`, for which the Potency result was “inactive”.

Take `N#CCNC(=O)c1ccc(-c2ccnc(Nc3ccc(N4CCOCC4)cc3)n2)cc1`: the Potency result was “inactive”.

As for `Nc1cccc(-c2cc3c(Oc4cccc(O)c4)ncnc3[nH]2)c1`, the Potency entry was “inactive”.

Turning to `C[C@]12CC[C@H](O)CC1=CCC1C2CC[C@]2(C)C(n3cnc4ccccc43)=CCC12` (some centres not stated), the Potency entry is “inactive”.

In the case of `Cc1c(NC(=O)OC[C@@H]2COCCN2)cn2ncnc(Nc3ccc4c(cnn4Cc4cccc(F)c4)c3)c12`, the Potency result is “inactive”.

Consider `CC(C)c1ccc(Cn2ccc3c4c(N)nc(NC5CC5)nc4ccc32)cc1`, for which the Potency entry was “inactive”.

As for `Cc1ccc(C(N)=O)cc1Nc1nccc(-c2cn(C(C)C)c3cnccc23)n1`, the Potency entry is “inactive”.

On to `O=C(O)c1ccc2cc(-c3ccc(O)c(C45CC6CC(CC(C6)C4)C5)c3)ccc2c1`, for which the Potency entry was “inactive”.

Turning to `NC(=O)Nc1cc(-c2cccc(F)c2)sc1C(=O)N[C@H]1CCCNC1`, the Potency result was “inactive”.

Consider `C[C@@]12O[C@@H](C[C@]1(O)CO)n1c3ccccc3c3c4c(c5c6ccccc6n2c5c31)CNC4=O`, for which the Potency result is “inactive”.

For the compound `Cc1nc(Nc2n[nH]c3c2CN(C(=O)N[C@H](CN(C)C)c2ccccc2)C3(C)C)c2sccc2n1`, the Potency entry is “inactive”.

On to `C[C@@H]1CN(CC(=O)Nc2ccc3c(c2)Cc2cccc(-c4cc(=O)cc(N5CCOCC5)o4)c2S3)C[C@H](C)O1`, for which the Potency entry was “inactive”.

For the compound `Nc1cc(C(F)(F)F)c(-c2cc(N3CCOCC3)nc(N3CCOCC3)n2)cn1`, the Potency result is “inactive”.

Consider `CCN(CC)CCCCNc1ncc2cc(-c3cc(OC)cc(OC)c3)c(NC(=O)NC(C)(C)C)nc2n1`, for which the Potency entry was “inactive”.

As for `Nc1ccccc1NC(=O)c1ccc(CNC(=O)OCc2cccnc2)cc1`, the Potency entry is “inactive”.

As for `CCN1CCN(Cc2ccc(-c3cc4c(N[C@H](C)c5ccccc5)ncnc4[nH]3)cc2)CC1`, the Potency result was “inactive”.

As for `CC(C)C[C@H](NC(=O)CNC(=O)c1cc(Cl)ccc1Cl)B(O)O`, the Potency entry is “inactive”.

Take `COc1cc2ncn(-c3cc(OCc4ccccc4C(F)(F)F)c(C(N)=O)s3)c2cc1OC`: the Potency result was “inactive”.

A short description of another test: Primary qHTS for inhibitors of nuclear receptor binding SET domain protein 2 (NSD2) in an isogenic RCH-ACV NSD2 p.E1099K mutant (9B) (AID 1645876). Note: nearly all actives have a fitted effect of over 70% in size. Note: potency is the fitted concentration of half-maximal effect. The settings on record: RCH-ACV (leukaemia line) NSD2 E1099K (9B) viability, CellTiter-Glo, 72 h; series mostly up to 44.9 µM.
As to `COC(=O)Nc1nc2ccc(C(=O)c3ccc(F)cc3)cc2[nH]1`, the Potency is 1.29 µM (active) and 468 nM (active).

In the case of `CC[C@@]1(O)C(=O)OCc2c1cc1n(c2=O)Cc2cc3cc(O)ccc3nc2-1`, the Potency was 20.9 nM (active).

As for `CC(=O)OCCN1C(=O)c2c(C)nc3ccc(S(=O)(=O)N4CCOCC4)cc3c2C1=O`, the Potency entry was “inactive”.

As to `Cc1cc(Nc2cc(NC(=O)c3c(Cl)cccc3Cl)ccn2)nc(N)n1`, the Potency was 417 nM (active).

Regarding `CC(C)[C@H](C(=O)Nc1ccc(C(=O)NO)cc1)c1ccccc1`, the Potency result is “inactive”.

Regarding `Cc1cc(Nc2cc(N3CCN(C)CC3)nc(Sc3ccc(NC(=O)C4CC4)cc3)n2)n[nH]1`, the Potency was 296 nM (active).

Turning to `C=CC(=O)Nc1cc2c(Nc3ccc(F)c(Cl)c3)ncnc2cc1C#CC(C)(C)N1CCN(C)CC1`, the Potency was 2630 nM (active).

As for `CC(C)(C)c1cc(NC(=O)Nc2ccc(-c3cn4c(n3)sc3cc(OCCN5CCOCC5)ccc34)cc2)no1`, the Potency result is “inactive”.

As to `COCCOc1ccc2c(c1)ncn2-c1ccc2cccc(N3CCC(N)CC3)c2n1`, the Potency was 2.3 µM (active) and 2.09 µM (active).

With `c1nc2nc(Nc3ccc(N4CCOCC4)cc3)nc(NC3CCCCC3)c2[nH]1`, the Potency is 632 nM (active) and 662 nM (active).

Regarding `COc1cccc2nc(-c3cccs3)nc(NN3C(=O)C=C(C)C3=O)c12`, the Potency is 372 nM (active).

As for `c1cc(-c2cnn3cc(-c4ccc(OCCN5CCCCC5)cc4)cnc23)ccn1`, the Potency is 3.66 µM (active) and 3.72 µM (active).

As for `C[C@@H]1COC(Nc2ccc3ncnc(Nc4ccc(OCc5nccs5)c(Cl)c4)c3c2)=N1`, the Potency was 13200 nM (active).

For the compound `CC[C@@H]1C(=O)N(C)c2cnc(Nc3ccc(C(=O)NC4CCN(C)CC4)cc3OC)nc2N1C1CCCC1`, the Potency was 37.2 nM (active).

As to `O=c1[nH]c(=O)n(C2CCCO2)cc1F` (configuration not stated), the Potency entry was “inactive”.

For the compound `CN1CCN(c2cc(C(=O)Nc3ccc4c(c3)-c3c(c(C(N)=O)nn3-c3ccc(F)cc3)CC4)c(Cl)cn2)CC1`, the Potency was 7420 nM (active).

As for `CCc1c2c(nc3ccc(O)cc13)-c1cc3c(c(=O)n1C2)COC(=O)[C@]3(O)CC`, the Potency was 8.3 nM (active).

Take `N#CCNC(=O)c1ccc(-c2ccnc(Nc3ccc(N4CCOCC4)cc3)n2)cc1`: the Potency is 817 nM (active) and 2.63 µM (active).

Regarding `Nc1cccc(-c2cc3c(Oc4cccc(O)c4)ncnc3[nH]2)c1`, the Potency is 1.15 µM (active) and 1.05 µM (active).
